Results as given in PubChem BioAssay (EPA / NIEHS).
Activity calls are given as the source filed them. How the source made its calls: active means hit-call score of the fitted dose curve at least 0.9, where 1 is the maximum; inactive means score below 0.9.

What was measured:
[1] = APR_HepG2_NuclearSize_72hr: Apredica 72-hour HepG2 Assay for Nuclear Size (AID 2282925); conditions: high-content imaging, actives raise or lower the signal
Procedure, shortened: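 HepG2 cells dosed 72 h at 0.39–200 uM (10 concentrations, duplicate) in 0.5% v/v DMSO final. Fixed, Hoechst 33342-stained nuclei imaged; nuclear diameter measured by automated image analysis. Bidirectional fit versus DMSO.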

[2] = ATG_CRE_CIS: Attagene CIS-FACTORIAL HepG2 Assay for human cAMP Responsive Element (CRE) binding protein 3 (AID 2282926); conditions: HepG2 CRE cis-reporter, Attagene multiplexed mRNA; actives raise or lower the signal
Procedure, shortened: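 HepG2 cells transiently transfected with a multiplexed reporter library (CRE-driven unit among them) were dosed for 24 h. Reporter mRNA was quantified by RT-PCR, fluorescent labelling, HpaI digestion and capillary electrophoresis, with bidirectional fitting against DMSO baseline.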

[3] = target: CCAAT/enhancer-binding protein beta (Homo sapiens) (UniProt P17676); test: ATG_C_EBP_CIS: Attagene CIS-FACTORIAL HepG2 Assay for human CCAAT/Enhancer Binding Protein (C/EBP) beta (AID 2282927); conditions: HepG2 Attagene cis-factorial transcription factor reporter; actives raise or lower the signal
Procedure, shortened: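 Transiently transfected HepG2 (MRTU library, endogenous TF-driven promoters); 24 h dosing; total RNA → oligo(dT) RT → PCR → 6-FAM primer extension → HpaI digest → CE; fit bidirectionally vs DMSO.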

[4] = ATG_DR4_LXR_CIS: Attagene CIS-FACTORIAL HepG2 Assay for human Liver X Receptor (LXR), DR4 submotif (AID 2282929); conditions: HepG2 Attagene DR4 cis-reporter, mRNA transcription; actives raise or lower the signal
Procedure, shortened: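 Fluorescence intensity of labelled reporter cDNA fragments, separated by capillary electrophoresis, gives the signal. HepG2 cells bearing cis-regulated reporter constructs were treated 24 h; activity fitted bidirectionally relative to DMSO negative control.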

[5] = target: Aryl hydrocarbon receptor (Homo sapiens) (UniProt P35869); test: ATG_Ahr_CIS: Attagene CIS-FACTORIAL HepG2 Assay for human Aryl Hydrocarbon Receptor (Ahr) (AID 2282930); conditions: HepG2 AhR cis-factorial reporter transcription; actives raise or lower the signal
Procedure, shortened: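 Read-out: reporter mRNA quantified by RT-PCR with fluorescent primer extension and capillary electrophoresis. Human HepG2 liver cells carried transfected cis-promoter reporter units and were exposed to chemical for 24 h; gain or loss fitted relative to DMSO.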

[6] = ATG_AP_1_CIS: Attagene CIS-FACTORIAL HepG2 Assay for human Activator Protein 1 (AP-1) (AID 2282931); conditions: HepG2 Attagene cis-factorial AP-1 reporter mRNA; actives raise or lower the signal
Procedure, shortened: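 Multiplexed HepG2 reporter assay, 24 h dosing. mRNA induction detected by RT-PCR plus capillary electrophoresis. Activity fitted in both directions against DMSO.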

[7] = ATG_AP_2_CIS: Attagene CIS-FACTORIAL HepG2 Assay for human Activator Protein 2 (AP-2) (AID 2282932); conditions: HepG2 AP-2 cis-reporter, Attagene transcription factor profiling; actives raise or lower the signal
Procedure, shortened: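 Multiplexed mRNA reporter assay in HepG2: cis-regulated units report endogenous factor activity after 24 h treatment. Fluorescence from capillary electrophoresis of RT-PCR products gives the signal, with DMSO as baseline.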

[8] = ATG_BRE_CIS: Attagene CIS-FACTORIAL HepG2 Assay for human Bone Morphogenetic Protein (BMP) Response Element (BRE) (AID 2282933); conditions: HepG2 BMP response element reporter, Attagene transcription factor profiling; actives raise or lower the signal
Procedure, shortened: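 Read-out: reporter mRNA induction quantified by RT-PCR and capillary electrophoresis after 24 h chemical exposure of transfected HepG2 cells. Endogenous factor activity on the BMP response element; gain or loss fitted against DMSO baseline.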

[9] = target: Retinoic acid receptor alpha (Homo sapiens) (UniProt P10276); test: ATG_DR5_RAR_CIS: Attagene CIS-FACTORIAL HepG2 Assay for human Retinoic Acid Receptor Alpha (RARE), DR5 submotif (AID 2282934); conditions: HepG2 Attagene cis-factorial RARE DR5 reporter, mRNA; actives raise or lower the signal
Procedure, shortened: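 Read-out: DR5-driven reporter transcript measured by RT-PCR, 6-FAM primer extension, HpaI digest and capillary electrophoresis. Human HepG2 liver cells carry transiently transfected cis-element reporter constructs; dosing lasts 24 h. Gain or loss of signal fitted against DMSO baseline.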

[10] = target: Transcription factor E2F1 (Homo sapiens) (UniProt Q01094); test: ATG_E2F_CIS: Attagene CIS-FACTORIAL HepG2 Assay for human E2F Transcription Factor 1 (AID 2282935); conditions: HepG2 Attagene cis-reporter, E2F reporter RNA transcripts; actives raise or lower the signal
Procedure, shortened: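 Measures reporter transcript levels via RT-PCR with capillary electrophoresis detection in HepG2 cells harboring cis-regulated reporter units; 24 h post-dose; bidirectional curve fitting with DMSO as baseline.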

[11] = ATG_E_Box_CIS: Attagene CIS-FACTORIAL HepG2 Assay for human Enhancer Box (E-box) (AID 2282936); conditions: HepG2 E-box cis-reporter transcription, actives raise or lower the signal
Procedure, shortened: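 First, HepG2 cells receive multiple cis-regulated reporter constructs by transient transfection. Next, chemicals are applied for 24 h. Finally, reporter mRNA is quantified via RT-PCR and capillary electrophoresis, with DMSO as baseline.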

[12] = ATG_M_61_CIS: Attagene CIS-FACTORIAL HepG2 Assay for M61 Transcription Factor (Internal Marker) (AID 2282937); conditions: HepG2 Attagene CIS-FACTORIAL M61 internal marker reporter; actives raise or lower the signal
Procedure, shortened: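 Endogenous transcription factor activity in HepG2 is read through transiently transfected cis-element reporter units. After 24 h dosing, RNA undergoes reverse transcription, PCR and primer extension with 6-FAM before capillary electrophoresis; DMSO-referenced bidirectional fit.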

[13] = ATG_EGR_CIS: Attagene CIS-FACTORIAL HepG2 Assay for human Early Growth Response 1 (EGR1) (AID 2282938); conditions: HepG2 Attagene CIS-FACTORIAL EGR reporter mRNA; actives raise or lower the signal
Procedure, shortened: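 Activity is taken as induction or loss of reporter mRNA versus DMSO, fitted bidirectionally. Transcripts from cis-regulated reporter units in transiently transfected HepG2 were measured after 24 h by RT-PCR with capillary electrophoresis.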

[14] = ATG_ERE_CIS: Attagene CIS-FACTORIAL HepG2 Assay for Estrogen Response Element (ERE) (AID 2282940); conditions: HepG2 ERE cis-reporter, Attagene RNA transcript; actives raise or lower the signal
Procedure, shortened: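 Readout: reporter mRNA induction by RT-PCR, FAM-labelled primer extension, HpaI digestion and capillary electrophoresis, 24 h after dosing transfected HepG2 cells. Endogenous transcription factors act on cis-element-regulated reporters. Gain or loss fitted against DMSO.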

[15] = ATG_Ets_CIS: Attagene CIS-FACTORIAL HepG2 Assay for human Erythroblast Transformation Specific (ETS) (AID 2282941); conditions: HepG2 ETS cis-reporter transcription, actives raise or lower the signal
Procedure, shortened: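 Human HepG2 hepatoma cells were transiently transfected with promoter-driven reporter constructs and treated for 24 hours. Reporter transcripts were quantified by RT-PCR with fluorescent primer extension; bidirectional curve fitting used DMSO as reference.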

[16] = target: Hepatocyte nuclear factor 3-beta (Homo sapiens) (UniProt Q9Y261); test: ATG_FoxA2_CIS: Attagene CIS-FACTORIAL HepG2 Assay for human Forkhead box A2 (FOXA2) (AID 2282942); conditions: HepG2 cis-reporter transcription factor activity, 24 h; actives raise or lower the signal
Procedure, shortened: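 Reporter transcript induction is measured by fluorescence after capillary electrophoresis of RT-PCR products from HepG2 cells exposed 24 h. Cis-regulated reporter units report endogenous factor activity; curves fitted both directions against DMSO.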

[17] = ATG_FoxO_CIS: Attagene CIS-FACTORIAL HepG2 Assay for human Forkhead box O (FoxO) (AID 2282943); conditions: HepG2 Attagene cis-reporter, FoxO element, mRNA; actives raise or lower the signal
Procedure, shortened: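 Read-out: fluorescence of 6-FAM-labelled reporter cDNA fragments resolved by capillary electrophoresis. Transiently transfected HepG2 cells were dosed for 24 h; activity fitted in both directions relative to DMSO controls.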

[18] = ATG_GATA_CIS: Attagene CIS-FACTORIAL HepG2 Assay for human GATA Binding Protein (AID 2282944); conditions: HepG2 GATA cis-element reporter, Attagene multiplex mRNA; actives raise or lower the signal
Procedure, shortened: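 Read-out: fluorescent reporter mRNA fragments resolved by capillary electrophoresis after RT-PCR. Human liver HepG2 cells carried transiently transfected cis-regulated reporter constructs; chemicals incubated 24 h; gain or loss of signal fitted relative to DMSO.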

[19] = ATG_M_19_CIS: Attagene CIS-FACTORIAL HepG2 Assay for M19 Transcription Factor (Internal Marker) (AID 2282939); conditions: HepG2 Attagene CIS-FACTORIAL M19 internal marker reporter; actives raise or lower the signal
Procedure, shortened: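 Readout: fluorescent reporter-transcript fragments by capillary electrophoresis after RT-PCR. Human HepG2 liver cells carried transfected MRTU constructs reporting endogenous transcription-factor activity; exposure 24 h. Gain or loss of signal fitted relative to DMSO.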

Aryl hydrocarbon receptor (Homo sapiens), sequence (P35869 whole entry, looked up): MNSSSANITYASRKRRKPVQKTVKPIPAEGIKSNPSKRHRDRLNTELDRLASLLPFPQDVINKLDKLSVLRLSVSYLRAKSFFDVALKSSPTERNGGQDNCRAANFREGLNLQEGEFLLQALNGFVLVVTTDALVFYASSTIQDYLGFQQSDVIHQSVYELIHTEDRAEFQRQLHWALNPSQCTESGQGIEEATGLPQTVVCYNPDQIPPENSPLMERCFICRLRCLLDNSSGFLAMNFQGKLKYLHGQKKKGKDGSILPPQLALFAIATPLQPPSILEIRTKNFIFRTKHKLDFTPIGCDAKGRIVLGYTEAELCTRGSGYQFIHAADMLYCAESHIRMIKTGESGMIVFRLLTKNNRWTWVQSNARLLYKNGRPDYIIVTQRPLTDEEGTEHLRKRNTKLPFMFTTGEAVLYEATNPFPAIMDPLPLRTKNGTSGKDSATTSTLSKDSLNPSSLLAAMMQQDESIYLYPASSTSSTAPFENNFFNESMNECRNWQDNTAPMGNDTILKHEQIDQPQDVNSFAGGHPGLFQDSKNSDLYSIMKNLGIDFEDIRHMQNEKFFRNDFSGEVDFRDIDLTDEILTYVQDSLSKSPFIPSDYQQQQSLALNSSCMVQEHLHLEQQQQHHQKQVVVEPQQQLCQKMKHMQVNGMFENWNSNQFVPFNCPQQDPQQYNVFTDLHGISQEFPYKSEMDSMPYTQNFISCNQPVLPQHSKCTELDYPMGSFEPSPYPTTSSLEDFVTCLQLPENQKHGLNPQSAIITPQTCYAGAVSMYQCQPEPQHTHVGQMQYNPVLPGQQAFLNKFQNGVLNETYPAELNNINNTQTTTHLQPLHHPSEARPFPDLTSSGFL
Retinoic acid receptor alpha (Homo sapiens), sequence (P10276 whole entry, looked up): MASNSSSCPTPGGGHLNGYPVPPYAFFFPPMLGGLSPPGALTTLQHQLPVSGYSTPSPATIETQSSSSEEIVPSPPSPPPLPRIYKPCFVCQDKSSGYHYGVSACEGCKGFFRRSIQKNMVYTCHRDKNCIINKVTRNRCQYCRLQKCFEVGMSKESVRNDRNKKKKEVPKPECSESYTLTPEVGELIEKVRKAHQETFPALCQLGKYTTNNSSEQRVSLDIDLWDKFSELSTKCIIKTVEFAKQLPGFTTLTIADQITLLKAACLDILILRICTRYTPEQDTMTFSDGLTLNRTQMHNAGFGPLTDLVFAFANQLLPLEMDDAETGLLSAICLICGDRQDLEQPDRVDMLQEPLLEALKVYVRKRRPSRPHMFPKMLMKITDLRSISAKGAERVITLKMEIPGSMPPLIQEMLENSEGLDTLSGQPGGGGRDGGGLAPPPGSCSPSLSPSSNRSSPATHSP
Transcription factor E2F1 (Homo sapiens), sequence (Q01094 whole entry, looked up): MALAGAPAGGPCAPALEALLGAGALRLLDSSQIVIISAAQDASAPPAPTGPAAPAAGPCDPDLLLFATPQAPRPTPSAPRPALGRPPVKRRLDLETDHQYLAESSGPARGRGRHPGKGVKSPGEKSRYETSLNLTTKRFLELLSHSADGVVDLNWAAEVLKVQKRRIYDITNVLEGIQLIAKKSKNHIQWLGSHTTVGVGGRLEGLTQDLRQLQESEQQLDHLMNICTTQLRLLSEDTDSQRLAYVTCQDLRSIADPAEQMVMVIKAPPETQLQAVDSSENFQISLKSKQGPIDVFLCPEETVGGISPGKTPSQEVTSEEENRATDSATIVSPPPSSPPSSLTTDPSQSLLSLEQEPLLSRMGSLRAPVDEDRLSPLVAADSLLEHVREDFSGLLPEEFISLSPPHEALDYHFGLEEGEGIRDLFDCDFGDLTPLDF
Hepatocyte nuclear factor 3-beta (Homo sapiens), sequence (Q9Y261 whole entry, looked up): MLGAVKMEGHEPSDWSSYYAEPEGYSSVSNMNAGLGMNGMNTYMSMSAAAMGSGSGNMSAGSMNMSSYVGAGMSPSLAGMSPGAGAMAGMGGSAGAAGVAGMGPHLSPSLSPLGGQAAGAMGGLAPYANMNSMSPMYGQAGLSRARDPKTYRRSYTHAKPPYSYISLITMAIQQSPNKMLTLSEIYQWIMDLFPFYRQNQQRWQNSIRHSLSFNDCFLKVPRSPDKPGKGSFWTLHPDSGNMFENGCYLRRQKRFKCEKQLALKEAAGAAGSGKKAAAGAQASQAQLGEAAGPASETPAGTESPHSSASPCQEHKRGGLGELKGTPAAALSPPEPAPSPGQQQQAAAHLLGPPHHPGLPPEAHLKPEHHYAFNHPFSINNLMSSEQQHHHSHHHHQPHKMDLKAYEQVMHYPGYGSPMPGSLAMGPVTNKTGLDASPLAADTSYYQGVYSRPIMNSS
CCAAT/enhancer-binding protein beta (Homo sapiens), sequence (P17676 whole entry, looked up): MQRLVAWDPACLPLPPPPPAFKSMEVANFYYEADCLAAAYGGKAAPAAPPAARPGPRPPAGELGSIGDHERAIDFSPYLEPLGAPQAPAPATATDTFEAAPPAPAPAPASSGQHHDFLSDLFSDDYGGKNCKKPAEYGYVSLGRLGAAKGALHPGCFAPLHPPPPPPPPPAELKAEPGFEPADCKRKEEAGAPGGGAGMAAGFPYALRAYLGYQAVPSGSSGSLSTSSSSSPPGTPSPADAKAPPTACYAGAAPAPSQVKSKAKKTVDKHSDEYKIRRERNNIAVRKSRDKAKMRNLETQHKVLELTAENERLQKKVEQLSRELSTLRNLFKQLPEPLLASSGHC

O=c1c(O)c(-c2ccc(O)c(O)c2)oc2cc(O)cc(O)c12
outcome [1]: inactive
outcome [2]: inactive
outcome [3]: inactive
outcome [4]: inactive
AC50 [5]: 5.8 µM (active)
AC50 [6]: 100 µM (active)
outcome [7]: inactive
outcome [8]: inactive
outcome [9]: inactive
outcome [10]: inactive
outcome [11]: inactive
outcome [12]: inactive
outcome [13]: inactive
AC50 [14]: 25.8 µM (active)
outcome [15]: inactive
outcome [16]: inactive
outcome [17]: inactive
outcome [18]: inactive

COc1cc(-c2nc(NC(=O)c3cc4cc(C)cc(C)c4n3CC(=O)O)sc2CCC2CCCCC2)c(OC)cc1Cl
outcome [1]: inactive
AC50 [2]: 36 µM (active)
AC50 [3]: 4.79 µM (active)
outcome [4]: inactive
AC50 [5]: 10.4 µM (active)
AC50 [6]: 3.59 µM (active)
AC50 [7]: 10.4 µM (active)
AC50 [8]: 10.4 µM (active)
outcome [10]: inactive
AC50 [11]: 25.6 µM (active)
outcome [12]: inactive
AC50 [13]: 9.13 µM (active)
outcome [19]: inactive
outcome [14]: inactive
AC50 [15]: 32.2 µM (active)
outcome [16]: inactive
outcome [17]: inactive
outcome [18]: inactive

O=C(O)Cc1ccccc1Nc1c(Cl)cccc1Cl
outcome [1]: inactive
outcome [2]: inactive
outcome [3]: inactive
AC50 [4]: 68.7 µM (active)
AC50 [5]: 67.3 µM (active)
outcome [6]: inactive
outcome [7]: inactive
outcome [8]: inactive
outcome [10]: inactive
AC50 [11]: 176 µM (active)
outcome [12]: inactive
outcome [13]: inactive
outcome [19]: inactive
outcome [14]: inactive
outcome [15]: inactive
outcome [16]: inactive
outcome [17]: inactive
outcome [18]: inactive

O=c1[nH]cc(F)c(=O)[nH]1
outcome [1]: inactive
outcome [2]: inactive
outcome [3]: inactive
outcome [4]: inactive
outcome [5]: inactive
AC50 [6]: 12.9 µM (active)
outcome [7]: inactive
outcome [8]: inactive
outcome [10]: inactive
outcome [11]: inactive
outcome [12]: inactive
outcome [13]: inactive
outcome [19]: inactive
outcome [14]: inactive
outcome [15]: inactive
outcome [16]: inactive
outcome [17]: inactive
outcome [18]: inactive

CCOC(=O)C(C)(C)Oc1ccc(Cl)cc1
outcome [1]: inactive
outcome [2]: inactive
outcome [3]: inactive
outcome [4]: inactive
outcome [5]: inactive
outcome [6]: inactive
outcome [7]: inactive
outcome [8]: inactive
outcome [10]: inactive
outcome [11]: inactive
outcome [12]: inactive
outcome [13]: inactive
outcome [14]: inactive
outcome [15]: inactive
outcome [16]: inactive
outcome [17]: inactive
outcome [18]: inactive

CCCCCCC(=O)OCC
outcome [1]: inactive
outcome [2]: inactive
outcome [3]: inactive
outcome [4]: inactive
outcome [5]: inactive
outcome [6]: inactive
outcome [7]: inactive
outcome [8]: inactive
outcome [9]: inactive
outcome [10]: inactive
outcome [11]: inactive
outcome [12]: inactive
outcome [13]: inactive
AC50 [14]: 34.7 µM (active)
outcome [15]: inactive
outcome [16]: inactive
outcome [17]: inactive
outcome [18]: inactive

CC=Cc1ccc(O)c(OC)c1
outcome [1]: inactive
outcome [2]: inactive
outcome [3]: inactive
outcome [4]: inactive
AC50 [5]: 73.5 µM (active)
outcome [6]: inactive
outcome [7]: inactive
outcome [8]: inactive
outcome [9]: inactive
outcome [10]: inactive
outcome [11]: inactive
outcome [12]: inactive
outcome [13]: inactive
outcome [14]: inactive
outcome [15]: inactive
outcome [16]: inactive
outcome [17]: inactive
outcome [18]: inactive

CCCCCCCCCCCCCCCC
outcome [1]: inactive
outcome [2]: inactive
outcome [3]: inactive
outcome [4]: inactive
outcome [5]: inactive
outcome [6]: inactive
outcome [7]: inactive
outcome [8]: inactive
outcome [9]: inactive
outcome [10]: inactive
outcome [11]: inactive
outcome [12]: inactive
outcome [13]: inactive
outcome [14]: inactive
outcome [15]: inactive
outcome [16]: inactive
outcome [17]: inactive
outcome [18]: inactive

Cc1ccc(C)c(C)c1
outcome [1]: inactive
outcome [2]: inactive
outcome [3]: inactive
outcome [4]: inactive
outcome [5]: inactive
outcome [6]: inactive
outcome [7]: inactive
outcome [8]: inactive
outcome [9]: inactive
outcome [10]: inactive
outcome [11]: inactive
outcome [12]: inactive
outcome [13]: inactive
outcome [14]: inactive
outcome [15]: inactive
outcome [16]: inactive
outcome [17]: inactive
outcome [18]: inactive
